From PubChem BioAssay AID2685 (National Center for Advancing Translational Sciences (NCATS), 2010)
Out of some 320,000 compounds screened, about 2,100 (0.66%) were called active. About 53% were inconclusive and are not listed. Calls follow the shape of the dose curve; as a rule, active = well fitted inhibition curve with a large enough effect in the signal ratio, with a control signal flat (not every such curve was filed as active); inconclusive = small, poorly fitted or top-dose-only effect, or effect the other way, or a change in a side signal; inactive = flat fitted curve, though single readings scatter; the % refers to the signal ratio. Shown is part of a subset that was picked to be rich in actives.

assay: qHTS Assay for Lipid Storage Modulators in Drosophila S3 Cells; conditions: BODIPY lipid droplet fluorescence, 18-24 h, cells fed with added oleic acid; cell number change: measured here: cell count max response; series mostly up to 46.1 µM;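 as to cell number change: cells counted by Cell Tracker Red CMTPX staining in the red channel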; as to lipid storage change, negative = inhibition: % is scaled to controls: 0 for no effect and ±100 for the full control effect
Summary of the method: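 Drosophila S3 cells loaded with oleic acid (400 uM, as added) and compounds at several concentrations; lipid droplets imaged by 488-nm laser-scanning cytometry, 500–530 nm intensity and object ratio to cell channel. Percent activity normalized to 20 uM Triacsin C.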
Potency is read from the fitted curve at half-maximal effect.

SMILES	Potency	cell number change [%]	lipid storage change, negative = inhibition
CCN(CC)C(=O)COC(=O)c1ccc(O)cc1	20.6 µM (active)	4.39	–
O=C(N=Nc1c(O)[nH]c2ccccc12)c1cccs1	inactive	-7.18	–
O=[N+]([O-])c1cccc(S(=O)(=O)N/N=C/c2ccc(O)cc2)c1	inactive	–	–
COc1ccc(-c2ccc3ccccc3n2)cc1	inactive	-4.92	–
CC(=O)Nc1ccc(S(=O)(=O)NCCc2ccccc2)cc1	inactive	-18.3	–
COc1ccc(NC(=S)N2CCC(C(=O)c3ccc(OC)cc3)CC2)cc1	inactive	-17.6	–
CCC(C)NC(=O)C(Cc1ccccc1)NS(=O)(=O)c1ccc2c(c1)CCC(=O)N2 (centres undefined)	20.6 µM (active)	1.42	–
COCCN(C(=S)Nc1ccccc1OC)C(C)c1cccs1 (centres undefined)	inactive	10.3	–
Cc1ccc(NC(=O)CSCC(=O)N2CCN(Cc3ccc4c(c3)OCO4)CC2)cc1	inactive	21.6	–
CC1CCCCC1NC(=O)CN1C(=O)NC(Cc2ccccc2)(Cc2ccccc2)C1=O (centres undefined)	inactive	27.7	–
CC(=O)OCC(OC(C)=O)C(OC(C)=O)C(OC(C)=O)C(=O)Nc1ccccc1 (centres undefined)	inactive	13.3	–
COC(=O)c1ccccc1NC(=O)CCNC(=O)Cn1cnc2ccccc2c1=O	inactive	-2.73	–
Cc1ccc2ncnc(Nc3cccc([N+](=O)[O-])c3)c2c1	8.2 µM (active)	12.6	–
COc1ccc(N2C(=O)CC(NC3CCCCNC3=O)C2=O)cc1 (centres undefined)	inactive	5.19	–
Cc1ccc(C(=O)NCC(=O)OCC(=O)Nc2ccc(Cl)cn2)cc1	3.66 µM (active)	-28.4	–
COC(=O)c1c(NC(=O)CC2SC(N)=NC2=O)sc2c1CCCC2 (centres undefined)	inactive	–	–
CCN1CCN(CC(=O)Nc2ccc(OC(F)(F)F)cc2)CC1	inactive	-11.2	–
CC(=O)Nc1cccc(-c2nn[nH]n2)c1	inactive	9.02	–
O=C(NCc1cccc(Cl)c1)c1cccc(C(F)(F)F)c1	inactive	-1.35	–
COc1ccc(N2C(=O)CC(N3CCN(c4cccc(Cl)c4)CC3)C2=O)cc1 (centres undefined)	inactive	-1.05	–
O=C(C1=C(O)C(=O)N(CC2CCCO2)C1c1ccc(Cl)cc1)c1ccco1 (centres undefined)	inactive	18.3	–
COc1ccccc1/C=N/OC(=O)c1ccc(F)cc1	inactive	3.91	–
CC(=O)Nc1ccc(S(=O)(=O)Nc2nc3ccccc3s2)cc1	23.1 µM (active)	-10.9	–
CNC(=O)c1ccc(NC(=O)Cc2ccc(S(=O)(=O)N3CCOCC3)s2)cc1	inactive	–	–
c1ccc(-c2cn3nc(-c4ccccc4)c(-c4ccccc4)nc3n2)cc1	inactive	19.6	–

SMILES	Potency	cell number change [%]	lipid storage change, negative = inhibition
COc1ccccc1-[n+]1c(C)cc(/C=C2\Sc3ccccc3N2C)cc1C	0.082 µM (active)	-16.5	–
O=C(NCCN1CCOCC1)c1sc2cc(Cl)ccc2c1Cl	4.61 µM (active)	-3.15	–
O=C1CN(S(=O)(=O)c2ccccc2)CCN1S(=O)(=O)c1ccccc1	inactive	-1.6	–
CCCCOc1cccc(C(=O)O)c1	inactive	-9.86	–
O=C1C2C(C(=O)N1CCc1ccccc1)C1C=CC2C12CC2 (centres undefined)	23.1 µM (active)	-11.6	–
CC(C)(C)OC(=O)NCCCC(CCCNC(=O)OC(C)(C)C)C(=O)O	16.4 µM (active)	-6.12	–
Cc1cc(NC(=O)CN2C(=O)NC3(CCC(C)CC3)C2=O)no1 (centres undefined)	inactive	5.62	–
CC(NC(=O)CN(c1ccc(F)cc1)S(C)(=O)=O)c1ccccc1 (centres undefined)	4.11 µM (active)	-10.2	–
O=C(CN1C(=O)NC(Cc2ccccc2)C1=O)Nc1ccccc1 (centres undefined)	inactive	–	–
Cc1cccc(C(=O)NCC(=O)OCc2cc(=O)n3ccsc3n2)c1	inactive	-4.9	–
CC1(C)CC2CC(C)(CN2C(=O)COC(=O)c2ccc(Cl)c(N)c2)C1 (centres undefined)	inactive	7.11	–
O=C(O)c1ccccc1C(=O)NNc1ccc(Cl)cc1	inactive	6.32	–
Cc1ccc(N2C(=O)C3C(C2=O)N2CCCN2C3c2ccccc2)cc1C (centres undefined)	inactive	7.85	–
COc1ccc(CNC(=O)[C@H](C)NC(=O)C2CCN(S(=O)(=O)c3ccc(C)cc3)CC2)cc1	inactive	-4.43	–
COc1ccccc1N1CCN(C(=O)c2c(C)cc(=O)oc2C)CC1	inactive	-3.57	–
Cc1ccccc1CN1CCC(n2nccc2NC(=O)CCOc2ccccc2)CC1	inactive	–	–
O=C(CSc1nnc(COc2ccccc2)o1)N1CCN(c2ccccc2)CC1	inactive	3.22	–
Cc1ccc(-c2nc(CSc3nc4ccccc4c(=O)n3C)cs2)cc1	inactive	13.2	–
Cc1c(C#N)sc(C(N)=O)c1C	inactive	10.5	–
O=c1c(Cc2c(F)cccc2Cl)c(O)ccn1C1CC1	inactive	4.74	–
N#Cc1nc(-c2cccs2)oc1NCc1ccc(Cl)cc1	inactive	–	–
Cc1csc(NC(=O)CCS(=O)(=O)c2ccc(Br)cc2)n1	inactive	–	–
O=C1CC(N2CCN(C/C=C/c3ccccc3)CC2)C(=O)N1CCc1ccccc1 (centres undefined)	3.26 µM (active)	-18.6	–
CS(=O)(=O)N1CCC(C(=O)N2CCN(c3ccccc3F)CC2)CC1	inactive	9.98	–
COC(=O)c1cn(CC(=O)Nc2ccccc2C)c2ccccc12	inactive	8.8	–

SMILES	Potency	cell number change [%]	lipid storage change, negative = inhibition
COCC1CCN(C(=O)c2ccc(OC)c(OC3CCN(C(C)C)CC3)c2)CC1	inactive	13.3	–
CCOC(=O)CC(/C(C)=N\O)c1ccccc1 (centres undefined)	inactive	-0.923	–
Cc1ccc(S(=O)(=O)N2CCOC2CNC(=O)C(=O)NCCc2c[nH]c3ccccc23)cc1 (centres undefined)	–	24.7	6.05% [at 9.22 µM] (inactive)
CC1Sc2ccc(S(=O)(=O)CCC(=O)NC3CCCCC3C)cc2NC1=O (centres undefined)	inactive	7.41	–
Cc1ccc(S(=O)(=O)NC2=NCCCCC2)cc1	inactive	-2.65	–
Cc1ccc(-c2c(C(=O)Nc3ccccc3C)c(C)[nH]c(=S)c2C#N)o1	inactive	5.19	–
CC1CCc2sc(C(=O)NNC(=S)NCC3CCCO3)cc2C1 (centres undefined)	inactive	20	–
CCC(CC)C(=O)NCCc1ccc(F)cc1	25.9 µM (active)	0.621	–
COC(=O)c1sccc1NC(=O)CC1C(=O)NCCN1C(=O)c1c(F)cccc1Cl (centres undefined)	inactive	12.2	–
COc1cccc(N2CCN(CC(=O)Nc3ccnn3C3CCCC3)CC2)c1	10.3 µM (active)	-10.7	–
O=C(NCCCO)c1ccc2[nH]c3ccccc3c2c1	inactive	-15.6	–
C=C(C)CSc1nnc([C@@H]2CCCN2)o1	inactive	9.92	–
Cc1c(NC(=O)CSc2nnc(C(C)Oc3ccc(Cl)cc3)n2-c2ccccc2)c(=O)n(-c2ccccc2)n1C (centres undefined)	inactive	8.96	–
COc1cc(NC(=O)N[C@H](C(=O)O)C(C)C)cc(OC)c1	5.8 µM (active)	-13.1	–
CCOC(=O)Cn1cnc2scc(-c3ccc(C)c(C)c3)c2c1=O	inactive	4.4	–
O=C(COc1ccccc1[N+](=O)[O-])N/N=C/C=C/c1ccco1	inactive	-6.08	–
C/C(=N\O)c1c(O)cc(-c2ccccc2)n(-c2ccccc2)c1=O	inactive	13.2	–
CC(C)(C)c1ccc(C(=O)NCC(=O)N2CCCC2)cc1	inactive	12.2	–
COc1ccc(CNS(=O)(=O)c2c(C(=O)N3CCCCC3)c(C)n(C)c2C)cc1	inactive	-6.92	–
CC(C)C(c1nnnn1C1CCCC1)N(C)C1CCCCC1 (centres undefined)	5.17 µM (active)	-2.08	–
O=C(NCCc1ccccc1)C(=O)NN=C1CCCC1	29.1 µM (active)	6	–
O=C1CC(c2ccc3c(c2)OCCO3)Oc2ccc([N+](=O)[O-])cc21 (centres undefined)	7.31 µM (active)	-9.91	–
Cc1cc(=O)oc(C)c1C(=O)NCCCN1CCN(c2ccc(F)cc2)CC1	inactive	2.43	–
Cc1ccnc(NC(=O)CCC(=O)N(CC(=O)NC(C)(C)C)Cc2ccc3c(c2)OCO3)c1	23.1 µM (active)	-17.5	–
CCc1ccccc1NC(=O)CN(c1ccc(OC)cc1OC)S(=O)(=O)c1ccccc1[N+](=O)[O-]	inactive	-4.08	–

SMILES	Potency	cell number change [%]	lipid storage change, negative = inhibition
C=CCn1c(CCNC(=O)c2ccco2)nc2ccccc21	inactive	8.97	–
c1ccc(-c2cn(C[C@H]3CC[C@@H]([C@@H]4CC[C@H](Cn5cc(-c6ccccn6)nn5)O4)O3)nn2)nc1	inactive	28.2	–
Nc1c(O)ccc2c1C(=O)c1ccccc1C2=O	inactive	-17.1	–
CC1CCCCC1NC(=O)c1ccc(S(=O)(=O)N2CCCC2)cc1 (centres undefined)	inactive	25.1	–
CCOc1ccc(OCC(=O)Nc2ccc(S(=O)(=O)Nc3cc(C)nc(C)n3)cc2)cc1	inactive	-4.96	–
CC1CCN(C(=O)c2ccc3c(Cl)c4c(nc3c2)CCCC4)CC1	inactive	2.72	–
CC(C)CC(NC(=O)c1ccccc1NC(=O)c1ccccc1)C(=O)O (centres undefined)	inactive	-8.71	–
CC(=O)c1cccc(NC(=O)CSc2nnc(-c3ccncc3)o2)c1	inactive	13.1	–
CCCCNC(=O)COc1ccccc1C(=O)c1cc(C#N)c(=O)n(CCOC)c1	inactive	1.51	–
CC(C)Oc1ccc(/C=C/C(=O)NCC2COc3ccccc3O2)cc1 (centres undefined)	inactive	-3.08	–
CCNC(=S)N1CCN(c2ccccn2)CC1	inactive	12.6	–
S=c1[nH]nc(-c2cc(-c3ccccc3)n[nH]2)n1/N=C/C=C/c1ccccc1	inactive	5.92	–
CCOc1ccc(OCCN2CCCCC2)cc1	inactive	-0.326	–
CCC(c1nnnn1Cc1ccco1)N1CCN(C(=O)c2ccco2)CC1 (centres undefined)	inactive	0.561	–
COc1ccc(CNC(=O)CC2(CC(=O)O)CCCCC2)cc1	inactive	-16.2	–
NC(=O)N/N=C/CCc1ccccc1	inactive	7.84	–
O=[N+]([O-])c1ccc2nc(C(O)C(O)c3nc4ccc([N+](=O)[O-])cc4[nH]3)[nH]c2c1 (centres undefined)	inactive	22.3	–
O=C(O)c1ccc(-n2nnnc2SCc2ccccc2)cc1	inactive	17.8	–
O=C(N/N=C/c1cccc2ccccc12)c1cccc(F)c1	11.2 µM (active)	-0.111	–
CCCCC[C@H](O)/C=C/[C@@H]1[C@@H](C/C=C\CCCC(=O)OC)[C@@H](O)C[C@H]1O	inactive	2.9	–
Cc1ccc2c(COC(=O)c3ccccc3Br)cc(=O)oc2c1	inactive	8.73	–
O=C1NC2(CCSC2)C(=O)N1CC(=O)N(Cc1ccccc1)C1CCS(=O)(=O)C1 (centres undefined)	inactive	1.14	–
Cc1cccc(N2CC(C(=O)Nc3nnc(SCc4cccnc4)s3)CC2=O)c1 (centres undefined)	inactive	0.463	–
